In all, about 68,000 compounds went through this assay and about 2,700 (4%) showed an effect of 50% or more. The full list was thinned out, with strong results kept by preference.

The experiment concerns Plasmodium berghei. In words: Screen against P. berghei liver stage (PbLuc), transformed with Luciferase, at 2uM. The format is functional, HepG2. Conditions: tested at 2 uM.
As to `Cn1ccnc1CN1CCC2(CC1)CC(Oc1cccnc1)C2`, the INHIBITION worked out at 24.83%.
The figure for `COCC(O)CN(C)C(=O)NCc1ccc(-c2ccn[nH]2)cc1` (stereo unspecified) is -0.21%.
Consider `COc1cc(NCCNC(=O)c2cc[nH]c2C)cc(OC)c1`, for which the INHIBITION amounted to 12.43%.
Regarding `Cc1cc(C(N)=O)nc(C2(C)CCCN2Cc2cnn(C)c2C)n1` (stereo unspecified), the INHIBITION is 40.31%.
For the compound `CCN(CC)C(=O)c1nc2c(s1)CCN(Cc1cccc(OC)c1)CC2`, the INHIBITION came to 1.08%.
As to `COCCOc1cccc(CNCc2ccc(-n3cncn3)nc2)c1`, the INHIBITION is reported as 5.47%.
Regarding `Cc1cc(N2CCCC2c2nnc3n2CCCCC3)nc(N)n1` (stereo unspecified), the INHIBITION is listed as 38.89%.
The figure for `CCN(Cc1cnc(NCc2ccccc2)nc1)C1CCS(=O)(=O)C1` (stereo unspecified) is -30.2%; for `CN(C)C1CCN(C(=O)NCc2ccc(Cn3cncn3)cc2)CC1` it is -8.87%.
Regarding `Cc1ncc2c(c1CNC(=O)C1(C)CCCO1)CCNC2` (stereo unspecified), the INHIBITION is on record as 21.72%.
Take `CN(C)CC(=O)N1CCC2(CC1)CN(c1ncccn1)CCO2`: the INHIBITION is reported as 25.4%.
As to `NCc1ccc(Oc2ccc(F)c(F)c2)cc1C(F)(F)F`, the INHIBITION is listed as 30.1%.
Take `CN1CCN(C[C@@H]2CN(C(=O)NCC3CCCCC3)C[C@@H]2CO)CC1`: the INHIBITION is -26.04%.
As for `CC(C)CCN1CC2(CCCN(C(=O)CNC(=O)N(C)C)C2)CCC1=O` (stereo unspecified), the figure is 58.03%.
Consider `COc1ccc(OCCC(=O)N2CCCC2Cn2cccn2)cc1` (stereo unspecified), for which the INHIBITION was -28.79%.
The figure for `COc1cccc(CC(=O)NC(C)c2nc3cccnc3n2C(C)C)c1` (stereo unspecified) is 74.83%.
For `O=C(c1cccn1Cc1cccs1)N1CCSCC1`, the INHIBITION was 69.49%.
In the case of `Cc1noc(C(C)C)c1C(=O)NCCN1CCOCC1`, the INHIBITION was 32.63%.
In the case of `CCS(=O)(=O)N1CC[C@@H]2[C@H](CC1)N(CC(C)C)CCS2(=O)=O`, the INHIBITION is reported as 40.5%.
With `COCCN1CCN(Cc2cnc(C)nc2)CC1`, the INHIBITION stood at 17.8%.
Turning to `CC(C)NC(=O)[C@@H]1C[C@H]2OCC[C@H]2N(Cc2ccc3ccccc3n2)C1`, the INHIBITION turned out to be 9.69%.
Regarding `CC(NC(=O)Nc1cccnc1N1CCOCC1)c1ccncc1` (stereo unspecified), the INHIBITION is given as 0.45%.
The figure for `Cc1ccnn1CC(=O)N1CCN(C2CCc3ccccc3C2)CC1` (stereo unspecified) is 46.02%.
Turning to `Cc1cc2c(=O)n3c(nc2s1)CCN(C(=O)c1nn(C)cc1Cl)CC3`, the INHIBITION is on record as 26.56%.
`O=C(C1CCOCC1)N1C[C@@H]2[C@@H](C1)OCC(=O)N2Cc1ccncc1`: the INHIBITION was determined as -25.8%.
As to `N#Cc1cc(CSCCN2CCOCC2)ccc1F`, the INHIBITION was 39.71%.
Regarding `Cc1nc(CCNC(=O)NC2CCN(c3ncccn3)CC2)cs1`, the INHIBITION is reported as -17.45%.
In the case of `Cc1n[nH]c2c1C(c1ccc(Cl)cc1)SCC(=O)N2` (stereo unspecified), the INHIBITION is recorded as 47.85%.
Regarding `CN(CCC#N)C(=O)CN(C1CC1)C1CCc2ccccc21` (stereo unspecified), the INHIBITION amounted to 63.73%.
As for `CN(c1ccc(C(=O)NCCN2CCOCC2)c(Cl)c1)S(C)(=O)=O`, the INHIBITION is 2.31%.
Take `Cc1nc(CC(=O)N2CCCC(n3ccnc3C(C)C)C2)cs1` (stereo unspecified): the INHIBITION was 66.2%.
`CCC(CNS(C)(=O)=O)Oc1ccccc1F` (stereo unspecified): the INHIBITION is on record as 14.69%.
For `O=C(NC[C@H]1OC[C@@H]2CN(Cc3ccco3)CC[C@@H]21)c1cscn1`, the INHIBITION came to 66.46%.
In the case of `CCn1cnc(NC(=O)NCC2CCS(=O)(=O)CC2)n1`, the INHIBITION is 28.85%.
As to `CC(C)C(c1cccnc1)N(C)C(=O)Cc1c(F)cccc1F` (stereo unspecified), the INHIBITION was determined as 54.29%.
As for `Cc1nn(CCC#N)c(C)c1CCC(=O)N(C(C)C)C1CC1`, the INHIBITION is given as 52.6%.
As for `Brc1cccc(C2(CNCc3cc[nH]c3)CCOCC2)c1`, the INHIBITION is 10.93%.
Take `COc1cccc(-c2cc(NCC(=O)O)nc3[nH]ccc23)n1`: the INHIBITION is on record as 74.44%.
Consider `CC(O)CN1CCN(C(=O)c2cnc(OC(C)C)c(Cl)c2)CC1` (stereo unspecified), for which the INHIBITION is reported as 19.59%.
As to `O=C(NCCCc1ccc(F)cc1)c1ccc(N2CCOCC2)cc1`, the INHIBITION is reported as -26.8%.
Regarding `CN(C1CCN(c2ccccn2)CC1)S(=O)(=O)c1cccc(F)c1`, the INHIBITION was determined as 15.38%.
As to `Cc1cc(C2CCNCC2)nc(-c2ccsc2)n1`, the INHIBITION turned out to be 24.98%.
For the compound `O=C(NC1CCC1)[C@@H]1CCO[C@@H]2CCN(C3CCCC3)C[C@@H]21`, the INHIBITION was 23.93%.
Turning to `COC(=O)c1ccc(C(=O)NCc2ccco2)nc1`, the INHIBITION worked out at -44.93%.
Turning to `COc1cc2c(cc1CNCc1ccnc(-n3cccn3)c1)OC(C)C2` (stereo unspecified), the INHIBITION was determined as 17.61%.
Turning to `CCN(CC)S(=O)(=O)N1C[C@@H](c2ccccc2)[C@H]2[C@H]1CCCCCN2C`, the INHIBITION is listed as 20.71%.
With `O=C1COC2(CCN(Cc3cccnc3)CC2)CN1`, the INHIBITION is listed as 11.87%.
The figure for `O=C(c1ccccc1)N1CCC2(CC1)CNc1c(F)cccc12` is -27.31%; for `COC[C@]1(O)CCN(C(=O)c2ccc(CN(C)C)o2)CC1(C)C` it is 8.88%; for `CC1=C[C@@H](CC#N)[C@H](C(C)C)C[C@H]1CC(=O)N1CCN(C)CC1` it is 62.8%.
For the compound `CN(CC(=O)NCCC#N)C(c1ccccc1)c1ccccc1`, the INHIBITION is listed as 21.71%.
For `CCc1n[nH]c(C2CN(C(=O)c3ccc(Cl)cn3)CCO2)n1` (stereo unspecified), the INHIBITION is recorded as 22.69%.
Take `COCCN1CCN(Cc2coc(-c3ccccc3Cl)n2)CC1`: the INHIBITION turned out to be 11.9%.
As for `CCCn1nnnc1CN(c1ccc(N2CCOCC2)cc1)C(C)C`, the figure is 36.28%; as for `O=C(c1cccn1Cc1cccs1)N1CCC(C(=O)N2CCCC2)CC1`, 17.42%.
On to `O=C1CCN(C(=O)C2(c3ccc(F)cc3)CCCC2)CCN1`, for which the INHIBITION came out at 37.18%.
Take `CCN(CC)C1(Cc2cc(-c3cccc(O)c3)on2)COC1`: the INHIBITION is 10.08%.
As for `CCc1cc(CNC(=O)N2Cc3ccccc3N(C)CC2C)on1` (stereo unspecified), the figure is 61.01%.
As for `CC(=O)N1CCC2(CC1)CN(C(=O)c1ccc3c(c1)OCO3)C2`, the figure is 37.54%; as for `Cc1ncccc1C(=O)Nc1cccc(C[S+](C)[O-])c1C` (stereo unspecified), 31.58%.
The figure for `CCc1ocnc1C(=O)N1CCCC1c1noc(C2CC2)n1` (stereo unspecified) is 43.85%.
Take `CCCS(=O)(=O)c1ncc(CN2CCC(CO)CC2)n1CC1CCCO1` (stereo unspecified): the INHIBITION stood at 27.44%.
On to `CC(=O)N1CCC2(C1)CN(S(=O)(=O)c1ccccc1)C2`, for which the INHIBITION amounted to 56.76%.
As for `CC[C@@H]1N(Cc2nccs2)CCC[C@]12CCC(=O)N2C`, the figure is 45.22%; as for `Cc1noc(C(C)C)c1C(=O)NCc1cccc(N(C)C)c1`, -57.97%; as for `Cc1cccc(CN2CCc3nnc(CN4CCCC4=O)n3CC2)n1`, -43.47%.
Regarding `CN(C)c1nc(N)nc(CN2CCCC2c2cccs2)n1` (stereo unspecified), the INHIBITION came out at -43.18%.
As for `CCCc1cc(C(=O)N(C)Cc2cccc3ncccc23)n(C)n1`, the figure is -24.24%; as for `Cc1nnc(CN(Cc2cccc(Br)c2)C2CC2)o1`, -21.25%; as for `Cc1ccc(C)c(OC2CCN(C(=O)c3ccc(C)[nH]c3=O)CC2)c1`, 54.85%.
As for `CCNc1ncc(C(=O)NCc2ccc(F)c(C(F)(F)F)c2)cn1`, the figure is -18.6%; as for `Fc1ccc(CC2CCN(Cc3cscn3)CC2)cc1`, -23.58%.
As to `Cc1ncc(CNC(=O)CCc2cccs2)c(C2CCCN2C)n1` (stereo unspecified), the INHIBITION is listed as -14.56%.
As for `CNc1cc(C)nc(C2CN(Cc3cc[nH]n3)CCO2)c1` (stereo unspecified), the figure is 21.37%; as for `Cc1cc(C)cc(N(C)S(=O)(=O)c2cc3c(c(C(=O)O)c2)OCCO3)c1`, 34.46%; as for `O=C(NC1CCCN(c2ccccc2Cl)C1)c1c[nH]nn1` (stereo unspecified), 55.18%.
With `O=C(NC1CC1)[C@H]1C[C@H]2OCC[C@H]2N(CC2CC2)C1`, the INHIBITION is 28.49%.
Consider `Cc1nc2sccn2c1C(=O)N1CCc2c(nc(N)[nH]c2=O)C1`, for which the INHIBITION is -14.71%.
As for `CN(Cc1nnc2n1CCC2)C(=O)c1ccc2c(c1)CCO2`, the figure is 29.42%.
Regarding `Cc1ccc2[nH]c(C(=O)NCCCn3ccnn3)c(C)c2c1`, the INHIBITION was 22.39%.
With `O=C(Nc1cc(CCC2CCN(CCO)CC2)ccn1)c1ccccn1`, the INHIBITION is reported as 35.19%.
As to `COCCNc1nc(C2CCCC2)nc2c1CCNCC2`, the INHIBITION is on record as 34.98%.
Take `CS(=O)(=O)NC[C@@H]1OC[C@H]2CN(C(=O)c3ccccc3)CC[C@H]21`: the INHIBITION is given as 39.18%.
Turning to `CCS(=O)(=O)N1Cc2c(Cn3cccc3)nn(C(C)C)c2C1`, the INHIBITION was -24.79%.
The figure for `Cc1cnc(CN(C)CC2CCCN2c2cccnn2)cn1` (stereo unspecified) is 47.72%; for `CNc1nc(CNC(=O)Nc2cccc(Cl)c2OC)cs1` it is -4.43%.
Regarding `CNc1ncc(CN(C)C(=O)CCc2[nH]nc3c2CCCC3)cn1`, the INHIBITION came out at 50.57%.
The figure for `O=C1CCC2(CCCN(C(=O)Cc3ccccn3)C2)N1` (stereo unspecified) is 29.85%; for `CC(C)c1cccc(N2CCCC3(CCC(=O)N(C4CC4)C3)C2)n1` (stereo unspecified) it is -90.99%.
With `CC(C)C(=O)NCc1cc(Br)ccc1F`, the INHIBITION is given as -64.91%.
The figure for `CC1CCCN(c2ccccc2OCC(=O)NC2CCOCC2)C1` (stereo unspecified) is 19.59%; for `Cc1nnc(CN(Cc2ccc(Cl)c(Cl)c2)C2CC2)o1` it is 50.59%.
The figure for `CN(Cc1cccnc1)[C@@H]1CN(C(=O)c2ccno2)[C@@H]2CCCO[C@H]12` is -7.88%.
For `Cc1nc(C)c(-c2ccn(CC(=O)Nc3cnn(C)n3)n2)s1`, the INHIBITION was 8.05%.
With `CCC(O)CN1CCN(C(=O)c2cccn2Cc2ccncc2)CC1` (stereo unspecified), the INHIBITION is given as -21.72%.
Turning to `CCc1nc2ccccc2c(=O)n1CC1(O)CCN(S(C)(=O)=O)CC1`, the INHIBITION was -37.18%.
Turning to `COC(=O)CCNC(=O)c1coc(COc2ccc(F)cc2)n1`, the INHIBITION is on record as 56.16%.
As for `Cc1nc(C)n(CC2CCCN2CC(=O)Nc2cc(C(C)C)no2)n1` (stereo unspecified), the INHIBITION is on record as 35.42%.
Turning to `CNC(=O)c1cccc(NC(=O)NC(C)CCc2cccn2C)c1C` (stereo unspecified), the INHIBITION was determined as -54.27%.
As for `Cc1[nH]c2ccc(CNc3cc(C(=O)NC(C)C)ccn3)cc2c1C`, the figure is 15.46%; as for `CCn1cc(S(=O)(=O)Nc2ccc3[nH]c(C4CCC4)nc3c2)cn1`, -16.18%.

These data come from ChEMBL document CHEMBL4513216, “Probing the Open Global Health Chemical Diversity Library for Multistage-Active Starting Points for Next-Generation Antimalarials” (ACS Infect Dis, 2020).
